Experimental data as given in ChEMBL document CHEMBL2218924, “A broad activity screen in support of a chemogenomic map for kinase signalling research and drug discovery” (Biochem J, 2013).

Tests used:
[1] = target: T1, Serine/threonine-protein kinase 17A (Homo sapiens) (UniProt Q9UEE5); details: at 10 µM
T1 sequence (whole entry): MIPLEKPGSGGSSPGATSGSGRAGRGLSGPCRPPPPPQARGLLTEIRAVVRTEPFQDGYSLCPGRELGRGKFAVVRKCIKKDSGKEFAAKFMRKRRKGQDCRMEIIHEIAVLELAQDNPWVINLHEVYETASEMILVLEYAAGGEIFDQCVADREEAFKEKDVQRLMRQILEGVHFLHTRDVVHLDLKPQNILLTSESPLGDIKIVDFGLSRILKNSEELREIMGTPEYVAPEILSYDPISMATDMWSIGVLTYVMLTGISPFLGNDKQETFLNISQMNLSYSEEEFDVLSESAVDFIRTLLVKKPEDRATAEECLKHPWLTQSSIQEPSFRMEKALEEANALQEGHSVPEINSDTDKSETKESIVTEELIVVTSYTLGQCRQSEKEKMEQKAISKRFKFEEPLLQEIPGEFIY

[2] = target: T2, Dual specificity tyrosine-phosphorylation-regulated kinase 2 (Homo sapiens) (UniProt Q92630); details: at 1 µM
T2 sequence (whole entry): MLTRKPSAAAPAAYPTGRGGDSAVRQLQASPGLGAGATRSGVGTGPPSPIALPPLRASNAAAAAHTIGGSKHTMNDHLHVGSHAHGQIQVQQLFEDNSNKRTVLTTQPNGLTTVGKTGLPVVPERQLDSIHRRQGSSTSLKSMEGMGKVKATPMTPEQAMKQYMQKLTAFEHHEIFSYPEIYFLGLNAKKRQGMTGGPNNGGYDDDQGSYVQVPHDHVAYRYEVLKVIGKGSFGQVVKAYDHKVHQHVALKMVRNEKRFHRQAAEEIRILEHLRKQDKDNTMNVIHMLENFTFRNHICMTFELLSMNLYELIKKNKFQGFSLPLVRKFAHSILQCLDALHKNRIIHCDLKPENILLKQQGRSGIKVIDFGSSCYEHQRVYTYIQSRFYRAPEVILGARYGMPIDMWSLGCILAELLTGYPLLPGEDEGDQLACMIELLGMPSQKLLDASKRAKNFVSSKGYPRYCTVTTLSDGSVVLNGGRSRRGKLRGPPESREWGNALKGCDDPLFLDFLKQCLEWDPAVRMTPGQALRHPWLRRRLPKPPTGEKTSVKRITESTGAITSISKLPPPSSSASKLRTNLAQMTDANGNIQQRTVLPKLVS

[3] = target: T2, Dual specificity tyrosine-phosphorylation-regulated kinase 2 (Homo sapiens); details: at 10 µM
[4] = target: T3, Ephrin type-A receptor 1 (Homo sapiens) (UniProt P21709); details: at 1 µM
T3 sequence (whole entry): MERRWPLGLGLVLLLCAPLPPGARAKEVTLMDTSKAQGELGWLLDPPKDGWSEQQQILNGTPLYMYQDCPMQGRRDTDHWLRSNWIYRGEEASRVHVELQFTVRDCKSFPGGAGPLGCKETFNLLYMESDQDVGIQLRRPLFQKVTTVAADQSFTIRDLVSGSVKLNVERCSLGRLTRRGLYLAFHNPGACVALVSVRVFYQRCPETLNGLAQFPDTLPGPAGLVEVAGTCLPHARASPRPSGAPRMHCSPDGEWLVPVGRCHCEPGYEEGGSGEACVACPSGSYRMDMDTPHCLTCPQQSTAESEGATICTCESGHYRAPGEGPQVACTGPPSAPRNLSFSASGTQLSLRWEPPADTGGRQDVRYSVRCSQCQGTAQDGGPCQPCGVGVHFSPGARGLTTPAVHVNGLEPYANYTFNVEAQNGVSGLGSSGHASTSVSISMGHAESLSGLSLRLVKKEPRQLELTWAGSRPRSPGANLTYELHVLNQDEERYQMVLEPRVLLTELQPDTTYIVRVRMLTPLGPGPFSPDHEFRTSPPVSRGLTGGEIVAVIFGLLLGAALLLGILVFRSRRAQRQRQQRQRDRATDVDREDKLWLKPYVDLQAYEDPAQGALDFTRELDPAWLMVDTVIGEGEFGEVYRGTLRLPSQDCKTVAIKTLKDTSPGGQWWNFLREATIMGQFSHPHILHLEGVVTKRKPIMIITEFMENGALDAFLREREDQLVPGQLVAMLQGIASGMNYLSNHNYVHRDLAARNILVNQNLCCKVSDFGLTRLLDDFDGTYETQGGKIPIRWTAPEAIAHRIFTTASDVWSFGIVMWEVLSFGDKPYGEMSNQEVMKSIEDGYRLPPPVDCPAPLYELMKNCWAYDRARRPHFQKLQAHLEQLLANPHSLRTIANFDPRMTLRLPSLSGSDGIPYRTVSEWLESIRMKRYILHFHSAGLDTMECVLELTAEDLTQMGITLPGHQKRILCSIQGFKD

[5] = target: T3, Ephrin type-A receptor 1 (Homo sapiens); details: at 10 µM
[6] = target: Ephrin type-A receptor 2 (Homo sapiens) (UniProt P29317); details: at 1 µM
Sequence of Ephrin type-A receptor 2 (Homo sapiens) (P29317 whole entry): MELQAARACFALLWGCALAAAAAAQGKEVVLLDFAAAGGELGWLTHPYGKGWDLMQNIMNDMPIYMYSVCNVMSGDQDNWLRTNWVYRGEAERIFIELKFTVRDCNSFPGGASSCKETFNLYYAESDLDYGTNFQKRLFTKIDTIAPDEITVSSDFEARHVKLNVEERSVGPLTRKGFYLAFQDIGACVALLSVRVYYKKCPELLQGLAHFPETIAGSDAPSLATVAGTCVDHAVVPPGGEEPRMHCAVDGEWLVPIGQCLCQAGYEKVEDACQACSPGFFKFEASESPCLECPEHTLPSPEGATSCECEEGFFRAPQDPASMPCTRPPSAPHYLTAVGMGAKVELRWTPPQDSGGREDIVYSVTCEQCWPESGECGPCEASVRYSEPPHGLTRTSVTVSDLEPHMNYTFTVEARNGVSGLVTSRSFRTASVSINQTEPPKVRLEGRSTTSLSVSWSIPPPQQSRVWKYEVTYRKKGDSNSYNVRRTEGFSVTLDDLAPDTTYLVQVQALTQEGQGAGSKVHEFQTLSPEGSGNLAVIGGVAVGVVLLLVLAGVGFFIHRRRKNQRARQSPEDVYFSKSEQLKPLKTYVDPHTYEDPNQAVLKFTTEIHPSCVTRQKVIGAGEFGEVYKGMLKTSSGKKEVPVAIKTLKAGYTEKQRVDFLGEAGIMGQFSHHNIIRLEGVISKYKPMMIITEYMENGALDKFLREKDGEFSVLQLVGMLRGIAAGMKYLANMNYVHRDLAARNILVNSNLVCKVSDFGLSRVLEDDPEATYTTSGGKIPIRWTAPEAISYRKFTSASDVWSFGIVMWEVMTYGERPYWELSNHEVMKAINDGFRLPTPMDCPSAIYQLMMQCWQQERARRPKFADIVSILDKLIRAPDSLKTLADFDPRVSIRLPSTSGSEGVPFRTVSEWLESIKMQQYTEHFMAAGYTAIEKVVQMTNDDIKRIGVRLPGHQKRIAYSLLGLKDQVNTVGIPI

[7] = target: Ephrin type-A receptor 2 (Homo sapiens) (UniProt P29317); details: at 10 µM
[8] = target: T4, Ephrin type-A receptor 3 (Homo sapiens) (UniProt P29320); details: at 1 µM
T4 sequence (whole entry): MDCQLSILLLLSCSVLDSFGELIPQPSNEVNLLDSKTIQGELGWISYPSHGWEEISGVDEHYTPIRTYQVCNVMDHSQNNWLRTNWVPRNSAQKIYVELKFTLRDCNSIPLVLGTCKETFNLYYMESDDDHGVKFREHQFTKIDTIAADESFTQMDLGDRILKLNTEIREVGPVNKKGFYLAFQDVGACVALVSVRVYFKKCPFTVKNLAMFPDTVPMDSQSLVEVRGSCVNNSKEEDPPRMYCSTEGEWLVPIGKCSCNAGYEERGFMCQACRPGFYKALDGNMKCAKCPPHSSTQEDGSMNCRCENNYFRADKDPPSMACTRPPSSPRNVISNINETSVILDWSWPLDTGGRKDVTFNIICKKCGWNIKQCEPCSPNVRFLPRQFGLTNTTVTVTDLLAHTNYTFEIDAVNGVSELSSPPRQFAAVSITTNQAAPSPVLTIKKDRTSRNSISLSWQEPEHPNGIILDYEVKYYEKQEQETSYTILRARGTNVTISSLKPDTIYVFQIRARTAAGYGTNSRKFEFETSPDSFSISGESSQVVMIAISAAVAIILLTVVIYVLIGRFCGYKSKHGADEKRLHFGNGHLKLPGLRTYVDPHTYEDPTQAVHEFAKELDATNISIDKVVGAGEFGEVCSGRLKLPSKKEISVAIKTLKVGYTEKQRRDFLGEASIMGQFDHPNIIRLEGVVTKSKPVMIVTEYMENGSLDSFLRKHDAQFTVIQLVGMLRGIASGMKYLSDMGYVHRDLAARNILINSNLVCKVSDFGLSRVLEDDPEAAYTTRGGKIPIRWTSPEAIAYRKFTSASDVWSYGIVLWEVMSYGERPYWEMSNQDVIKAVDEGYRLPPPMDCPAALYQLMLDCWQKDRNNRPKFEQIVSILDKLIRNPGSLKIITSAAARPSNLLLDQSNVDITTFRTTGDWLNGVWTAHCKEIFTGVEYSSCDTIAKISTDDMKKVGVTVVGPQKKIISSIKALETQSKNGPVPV

[9] = target: T4, Ephrin type-A receptor 3 (Homo sapiens); details: at 10 µM
[10] = target: Ephrin type-A receptor 5 (Homo sapiens) (UniProt P54756); details: at 1 µM
Sequence of Ephrin type-A receptor 5 (Homo sapiens) (P54756 whole entry): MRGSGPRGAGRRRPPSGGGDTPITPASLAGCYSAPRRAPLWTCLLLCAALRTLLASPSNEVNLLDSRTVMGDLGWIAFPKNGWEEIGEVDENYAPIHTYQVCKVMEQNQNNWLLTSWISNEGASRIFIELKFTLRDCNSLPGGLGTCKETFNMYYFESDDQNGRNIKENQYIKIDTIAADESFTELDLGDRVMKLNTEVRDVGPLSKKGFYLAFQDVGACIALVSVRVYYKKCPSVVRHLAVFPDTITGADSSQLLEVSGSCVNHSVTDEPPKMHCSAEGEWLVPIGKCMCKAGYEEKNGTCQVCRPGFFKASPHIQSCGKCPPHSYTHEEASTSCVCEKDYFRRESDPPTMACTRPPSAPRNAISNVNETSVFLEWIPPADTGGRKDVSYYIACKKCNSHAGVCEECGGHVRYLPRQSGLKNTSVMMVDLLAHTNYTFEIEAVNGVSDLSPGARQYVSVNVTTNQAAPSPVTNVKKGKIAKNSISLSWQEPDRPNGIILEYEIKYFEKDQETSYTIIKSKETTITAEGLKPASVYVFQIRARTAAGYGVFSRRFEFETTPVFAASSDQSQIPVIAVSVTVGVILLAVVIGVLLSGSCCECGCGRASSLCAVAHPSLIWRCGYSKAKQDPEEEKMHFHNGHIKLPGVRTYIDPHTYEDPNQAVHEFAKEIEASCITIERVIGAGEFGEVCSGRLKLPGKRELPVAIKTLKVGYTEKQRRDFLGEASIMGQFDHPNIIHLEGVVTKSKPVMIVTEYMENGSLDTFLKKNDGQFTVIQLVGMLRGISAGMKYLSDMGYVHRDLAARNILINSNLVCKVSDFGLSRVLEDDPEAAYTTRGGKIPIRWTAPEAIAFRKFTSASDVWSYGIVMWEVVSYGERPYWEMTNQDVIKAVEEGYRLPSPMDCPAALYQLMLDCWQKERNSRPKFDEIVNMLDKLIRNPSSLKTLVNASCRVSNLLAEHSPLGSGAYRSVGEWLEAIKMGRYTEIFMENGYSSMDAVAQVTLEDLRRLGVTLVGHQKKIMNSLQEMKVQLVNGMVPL

[11] = target: Ephrin type-A receptor 5 (Homo sapiens) (UniProt P54756); details: at 10 µM
[12] = target: Ephrin type-A receptor 7 (Homo sapiens) (UniProt Q15375); details: at 1 µM
Sequence of Ephrin type-A receptor 7 (Homo sapiens) (Q15375 28-998 limits assumed): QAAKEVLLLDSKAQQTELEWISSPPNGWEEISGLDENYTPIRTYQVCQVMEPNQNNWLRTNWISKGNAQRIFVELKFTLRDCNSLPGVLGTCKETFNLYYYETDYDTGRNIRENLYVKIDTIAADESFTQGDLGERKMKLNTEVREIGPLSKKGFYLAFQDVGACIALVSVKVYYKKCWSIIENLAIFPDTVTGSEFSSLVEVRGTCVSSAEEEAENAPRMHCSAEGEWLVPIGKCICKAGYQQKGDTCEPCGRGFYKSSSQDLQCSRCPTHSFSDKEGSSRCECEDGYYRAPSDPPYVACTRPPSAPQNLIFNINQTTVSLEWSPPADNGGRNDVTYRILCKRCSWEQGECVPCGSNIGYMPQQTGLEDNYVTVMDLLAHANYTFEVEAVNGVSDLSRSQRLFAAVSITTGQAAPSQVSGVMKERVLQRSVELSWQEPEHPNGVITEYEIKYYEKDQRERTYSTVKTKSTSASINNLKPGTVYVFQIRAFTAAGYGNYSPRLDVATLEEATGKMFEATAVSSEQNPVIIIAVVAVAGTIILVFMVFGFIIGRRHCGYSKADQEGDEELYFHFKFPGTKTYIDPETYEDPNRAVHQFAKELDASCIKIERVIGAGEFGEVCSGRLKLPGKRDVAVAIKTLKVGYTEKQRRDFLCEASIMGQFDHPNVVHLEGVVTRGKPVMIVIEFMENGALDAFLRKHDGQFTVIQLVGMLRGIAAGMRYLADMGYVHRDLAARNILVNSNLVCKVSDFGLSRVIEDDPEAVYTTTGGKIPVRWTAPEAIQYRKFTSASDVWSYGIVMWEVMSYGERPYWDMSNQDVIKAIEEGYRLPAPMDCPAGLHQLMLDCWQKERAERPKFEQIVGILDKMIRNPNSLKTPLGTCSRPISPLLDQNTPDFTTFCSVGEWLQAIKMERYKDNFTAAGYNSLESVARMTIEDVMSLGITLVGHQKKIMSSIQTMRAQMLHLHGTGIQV

[13] = target: Ephrin type-A receptor 7 (Homo sapiens) (UniProt Q15375); details: at 10 µM
[14] = target: T5, Ephrin type-A receptor 8 (Homo sapiens) (UniProt P29322); details: at 1 µM
T5 sequence (whole entry): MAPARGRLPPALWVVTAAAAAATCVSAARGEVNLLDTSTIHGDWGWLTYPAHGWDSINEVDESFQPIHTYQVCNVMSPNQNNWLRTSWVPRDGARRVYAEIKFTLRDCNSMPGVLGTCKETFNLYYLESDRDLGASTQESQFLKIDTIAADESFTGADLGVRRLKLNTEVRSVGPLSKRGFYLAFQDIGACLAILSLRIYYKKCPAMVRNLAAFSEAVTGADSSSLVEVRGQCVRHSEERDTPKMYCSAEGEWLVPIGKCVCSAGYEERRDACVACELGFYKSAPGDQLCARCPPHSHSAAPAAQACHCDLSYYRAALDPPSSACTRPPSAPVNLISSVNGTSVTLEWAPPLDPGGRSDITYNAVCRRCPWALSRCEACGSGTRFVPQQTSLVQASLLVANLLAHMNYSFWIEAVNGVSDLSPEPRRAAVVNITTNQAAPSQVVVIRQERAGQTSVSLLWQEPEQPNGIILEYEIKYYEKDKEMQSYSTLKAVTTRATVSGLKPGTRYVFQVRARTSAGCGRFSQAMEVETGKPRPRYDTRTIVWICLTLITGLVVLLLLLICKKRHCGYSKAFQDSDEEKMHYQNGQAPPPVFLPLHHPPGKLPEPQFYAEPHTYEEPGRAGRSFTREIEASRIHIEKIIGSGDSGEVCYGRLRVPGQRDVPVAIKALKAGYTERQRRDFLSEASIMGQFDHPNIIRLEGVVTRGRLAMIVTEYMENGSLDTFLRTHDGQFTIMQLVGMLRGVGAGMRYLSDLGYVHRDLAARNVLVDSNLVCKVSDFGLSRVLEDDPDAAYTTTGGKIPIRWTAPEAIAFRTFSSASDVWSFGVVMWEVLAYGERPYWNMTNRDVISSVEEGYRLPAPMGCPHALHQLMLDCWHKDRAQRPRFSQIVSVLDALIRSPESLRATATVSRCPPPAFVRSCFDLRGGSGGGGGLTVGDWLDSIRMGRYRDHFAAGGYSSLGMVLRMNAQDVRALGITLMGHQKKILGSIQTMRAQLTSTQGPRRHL

[15] = target: T5, Ephrin type-A receptor 8 (Homo sapiens); details: at 10 µM
[16] = target: T6, Ephrin type-B receptor 1 (Homo sapiens) (UniProt P54762); details: at 1 µM
T6 sequence (whole entry): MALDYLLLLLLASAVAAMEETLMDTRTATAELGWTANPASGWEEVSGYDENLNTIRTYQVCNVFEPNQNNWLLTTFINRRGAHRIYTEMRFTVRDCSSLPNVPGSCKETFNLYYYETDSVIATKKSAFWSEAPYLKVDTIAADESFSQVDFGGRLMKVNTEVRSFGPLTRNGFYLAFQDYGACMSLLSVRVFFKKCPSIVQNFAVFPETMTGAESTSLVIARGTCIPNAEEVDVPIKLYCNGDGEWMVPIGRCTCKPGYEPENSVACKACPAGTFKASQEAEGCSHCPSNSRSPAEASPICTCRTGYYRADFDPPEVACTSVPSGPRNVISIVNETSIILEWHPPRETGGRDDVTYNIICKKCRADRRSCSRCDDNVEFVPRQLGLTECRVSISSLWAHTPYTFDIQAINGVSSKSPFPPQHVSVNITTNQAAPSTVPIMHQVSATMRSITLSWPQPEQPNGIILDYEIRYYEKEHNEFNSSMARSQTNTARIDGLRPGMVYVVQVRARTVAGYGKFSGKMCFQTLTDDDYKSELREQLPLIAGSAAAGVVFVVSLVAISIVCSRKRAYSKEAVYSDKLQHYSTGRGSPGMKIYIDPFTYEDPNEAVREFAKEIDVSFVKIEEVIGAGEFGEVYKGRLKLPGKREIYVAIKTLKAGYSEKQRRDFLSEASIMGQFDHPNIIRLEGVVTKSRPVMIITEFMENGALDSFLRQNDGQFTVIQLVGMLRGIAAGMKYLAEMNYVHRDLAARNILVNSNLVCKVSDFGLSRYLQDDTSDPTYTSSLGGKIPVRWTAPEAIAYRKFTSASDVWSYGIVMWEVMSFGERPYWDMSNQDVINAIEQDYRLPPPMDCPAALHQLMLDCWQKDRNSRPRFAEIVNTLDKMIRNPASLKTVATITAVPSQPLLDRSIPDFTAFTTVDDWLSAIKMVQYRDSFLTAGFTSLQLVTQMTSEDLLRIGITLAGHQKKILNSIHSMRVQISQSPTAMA

[17] = target: Ephrin type-A receptor 4 (Homo sapiens) (UniProt P54764); details: at 1 µM
Sequence of Ephrin type-A receptor 4 (Homo sapiens) (P54764 whole entry): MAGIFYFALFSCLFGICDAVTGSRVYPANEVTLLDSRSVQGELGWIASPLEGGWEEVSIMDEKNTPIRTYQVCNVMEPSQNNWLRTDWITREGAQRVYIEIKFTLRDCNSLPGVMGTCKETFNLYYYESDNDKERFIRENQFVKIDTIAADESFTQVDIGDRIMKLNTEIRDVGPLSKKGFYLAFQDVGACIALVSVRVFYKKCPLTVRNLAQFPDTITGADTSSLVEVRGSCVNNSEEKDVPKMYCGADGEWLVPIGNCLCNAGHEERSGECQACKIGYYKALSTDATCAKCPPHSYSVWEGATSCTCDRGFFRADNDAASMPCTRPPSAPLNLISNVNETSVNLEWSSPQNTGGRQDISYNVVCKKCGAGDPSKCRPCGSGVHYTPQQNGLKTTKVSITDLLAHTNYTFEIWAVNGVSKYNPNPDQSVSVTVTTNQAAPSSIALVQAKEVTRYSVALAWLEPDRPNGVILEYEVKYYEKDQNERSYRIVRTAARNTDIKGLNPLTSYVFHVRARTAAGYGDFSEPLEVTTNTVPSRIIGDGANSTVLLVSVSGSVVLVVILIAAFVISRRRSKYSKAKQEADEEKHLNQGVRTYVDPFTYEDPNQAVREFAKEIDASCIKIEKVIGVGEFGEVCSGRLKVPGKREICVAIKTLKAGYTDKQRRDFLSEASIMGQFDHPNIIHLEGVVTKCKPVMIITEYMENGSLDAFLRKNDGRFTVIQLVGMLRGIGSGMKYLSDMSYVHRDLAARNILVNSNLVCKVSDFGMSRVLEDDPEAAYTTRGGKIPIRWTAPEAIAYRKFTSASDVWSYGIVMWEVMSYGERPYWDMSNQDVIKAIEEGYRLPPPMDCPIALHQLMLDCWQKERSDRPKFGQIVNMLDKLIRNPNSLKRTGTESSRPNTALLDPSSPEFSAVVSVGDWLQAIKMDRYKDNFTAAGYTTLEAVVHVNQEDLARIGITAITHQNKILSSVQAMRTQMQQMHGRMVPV

[18] = target: Ephrin type-A receptor 4 (Homo sapiens) (UniProt P54764); details: at 10 µM

| Structure (SMILES) | residual activity [1] | residual activity [2] | residual activity [3] | residual activity [4] | residual activity [5] | residual activity [6] | residual activity [7] | residual activity [8] | residual activity [9] | residual activity [10] | residual activity [11] | residual activity [12] | residual activity [13] | residual activity [14] | residual activity [15] | residual activity [16] | residual activity [17] | residual activity [18] |
| --- | --- | --- | --- | --- | --- | --- | --- | --- | --- | --- | --- | --- | --- | --- | --- | --- | --- | --- |
| O=C1Nc2ccccc2/C1=C1/Nc2ccccc2/C1=N\OCCC(O)CO (centres undefined) | 3% | 70% | 52% | 43% | 42% | 54% | 14% | 41% | 6% | 59% | 23% | 58% | 10% | 72% | 32% | 56% | – | – |
| Cc1cncc2cccc(S(=O)(=O)N3CCCN(C(=O)CN)C[C@H]3C)c12 | – | 91% | 94% | 54% | 7% | 92% | 56% | 96% | 50% | – | 83% | – | 66% | 98% | 85% | 75% | – | – |
| CC[n+]1c(/C=C/N(C)c2ccccc2)n(-c2ccccc2)c2ccc(-c3nc4ccccc4s3)cc21 | 68% | 99% | 103% | 100% | 100% | 109% | 90% | 116% | 92% | 120% | 110% | 108% | 96% | 114% | – | 103% | 106% | 85% |
| Nc1n[nH]c2nnc(-c3c(-c4ccccc4)nn4ccccc34)cc12 | 117% | 94% | 88% | 96% | 66% | 91% | 95% | 94% | 93% | 91% | 94% | 91% | 83% | 91% | 80% | 98% | 104% | 100% |
